Experimental findings from PubChem BioAssay (NCI) are described below.

This is part of a sample that, as a whole, favours compounds with a hit. Of some 83,000 tested, about 20% had one in any assay.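 Single-concentration screen, 48 h exposure, 96-well plates. Endpoint: percent growth. Below 10 = active.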 Activity calls are given as the source filed them.

The subject of the experiment is NCI-H23 lung. The experiment can be described thus: NCI-60 one-dose screen, 48 h (100 = growth as untreated, 0 = no growth, -100 = all killed). The note with it: 10 µM unless noted. On the procedure:
Growth inhibition of the NCI-H23 human Non-Small Cell Lung tumor cell line is measured as a screen for anti-cancer activity. Cells are grown in 96 well plates and exposed to the test compound for 48 hours. Compounds are tested at a single concentration, which is 10^-5 M for most compounds. The reported endpoint is percent growth (GI% or GIPRCNT), where numbers from 0 - 100% represent growth inhibition, and numbers from -100% - 0 represent cell death. For example, a value of 40 represents 60% growth inhibition. A value of 0 means no net growth occurred over the course of the experiment. A value of -40 indicates 40% of cells at the beginning of the experiment died by the end of the experiment. A value of -100 means all cells are dead at the end of the experiment.
NCI-60 Human Tumor Cell Lines Screen was performed using the standard one-dose NCI protocol, which is described in more detail at https://dtp.cancer.gov/discovery_development/nci-60/default.htm.
Compounds with GIPRCNT values below 10 were considered active. Activity score was based on GIPRCNT using the following formula: […]
Score is 0 for GIPRCNT values of 100 or above, 50 for GIPRCNT values of 0, and 100 for GIPRCNT values of -100.
On to `N=C(N)c1ccc(-c2ccc(-c3ccc(Cl)cc3Cl)s2)cc1`, for which the growth is 56.5% (inactive).

For `Cc1c2cnccc2c(C)c2c1c1cc(C#N)ccc1n2C`, the growth was -37.4% (active).

Consider `COc1ccc(-c2nc3c(ncc4ccc(=O)[nH]c43)s2)cc1`, for which the growth is 78.8% (inactive).

In the case of `Cc1ccc(-c2nc([P+](c3ccccc3)(c3ccccc3)c3ccccc3)c(S(=O)(=O)c3ccc(C)cc3)o2)cc1`, the growth was 15% (inactive).

For the molecule `Nc1nc(N)c(-c2ccc(Cl)c(Cl)c2)c(CBr)n1`, the growth was 78.3% (inactive).

For the molecule `O=C(Nc1cccc(-c2ccc(N3CCOCC3)nn2)c1)Nc1cccc(C(F)(F)F)c1`, the growth was 70.4% (inactive).

For the molecule `COC1=CC(c2ccc[nH]2)=N/C1=C\c1[nH]c(C)c(C(=O)OC(C)C)c1C`, the growth is -43.4% (active).

For the molecule `NC(Cc1ccc(O)c([N+](=O)[O-])c1)C(=O)O` (stereo not given), the growth was 98.5% (inactive).

As for `Cc1[nH]c(=O)[nH]c(=O)c1Br`, the growth is 97.9% (inactive).

For the molecule `Cn1ccnc1C(=O)/C=C/c1ccc(CC(=O)Nc2cc(C(F)(F)F)cc(C(F)(F)F)c2)cc1`, the growth is 85.4% (inactive).

For the molecule `CC(C)C1=NOC(=O)C1=Cc1cn(-c2ccccc2)nc1-c1ccc(F)cc1`, the growth was 95.6% (inactive).

As to `COc1cc2nc3cc([N+](=O)[O-])ccc3c(NCCNCC(C)O)c2cc1OC` (stereo not given), the growth is -27.8% (active).

Consider `C1CCC([PH+](C2CCCCC2)C2CCCCC2[PH+](C2CCCCC2)C2CCCCC2)CC1.[Au].[CH-]1CCCCC1C1CCCC[N-]1` (stereo not given), for which the growth is -31% (active).

As for `Nc1c(C(=O)Nc2ccccc2F)sc2nc3c(cc12)CCCC3`, the growth was 51.2% (inactive).

With `COc1ccc(\C=N/N=C(N)/C(N)=N\N=C/c2ccc(OC)cc2)cc1`, the growth was 95.6% (inactive).

Take `CCOC(=O)c1cc2c(n1C)-c1nc(NC(C)=O)sc1CCC2`: the growth is 76.1% (inactive).

Regarding `CC(C)(C)CC(C)(C)NC(=O)Nc1ncccc1OCc1ccccc1`, the growth was 86.4% (inactive).

In the case of `Cc1ccc(NC(=O)c2sc3nc(C)c(Br)c(C)c3c2N)cc1`, the growth is 73.8% (inactive).

As to `Cc1cc(N2CCN(CCNc3ccnc4cc(Cl)ccc34)CC2)nc(N2CCOCC2)n1`, the growth is 42.8% (inactive).

Take `C=CCc1c(O)c(C(=O)/C=C/c2ccccc2)c(OC)c2ccoc12`: the growth is 53.4% (inactive).

`COc1ccc(C/C(C)=C(/c2ccc(OCCN(C)C)cc2)c2ccc(OC(=O)NCc3ccccc3)cc2)cc1`: the growth was 83.1% (inactive).

Regarding `CCOC(=O)C#Cc1c(C(=O)OCC)nnn1Cc1ccc([N+](=O)[O-])cc1`, the growth is 86.2% (inactive).

Turning to `COc1cc2c(c(OC)c1OC)CCC(c1cccc(C(=O)Nc3ccc(C#N)cc3)c1)O2` (stereo not given), the growth is 40.6% (inactive).

For the molecule `COc1ccc2c(c1)N(CCO)C1=C(C(=O)OC1)C2c1cccc(F)c1` (stereo not given), the growth was 25.6% (inactive).

As to `CCCCCCCC[C@@H]1N[C@@H](C(=O)OC)Cc2c1[nH]c1ccccc21`, the growth was 92.1% (inactive).

Turning to `CCCCC1=C(P(=O)(O)O)N[C@H](C(=O)O)CS1`, the growth was 97.5% (inactive).

`COc1ccc(CNc2c3ccccc3nc3ccccc23)cc1`: the growth was 38.8% (inactive).

Regarding `CC/C=C\C[C@H](O)C/C=C1/C(=O)C=C[C@@H]1C/C=C\CCCC(=O)N(C)C`, the growth was -27% (active).

As for `O=C(CN1CCCCC1)Nc1nc(-c2cc3ccccc3oc2=O)cs1`, the growth is 109% (inactive).

With `CS(=O)(=O)Nc1cc(-c2ccc3ncnc(Nc4ccc5c(cnn5Cc5cccc(F)c5)c4)c3c2)cnc1Cl`, the growth was 10.4% (inactive).

On to `CCn1cc(C(=O)O)c(=O)c2cc(F)c(N3CCN(CC(=O)Nc4ccc(S(=O)(=O)Nc5nccc(C)n5)cc4)C(C)C3)c(F)c21` (stereo not given), for which the growth was 103% (inactive).

Regarding `Cc1cc(=O)n(C(=O)Nc2ccccc2Cl)c2cc(O)ccc12`, the growth is 98.6% (inactive).

Turning to `N#CC1=C(c2ccccc2)Nc2c(c(-c3ccc(Cl)cc3)nn2-c2ccccc2)C12C(=O)Nc1ccc(Cl)cc12` (stereo not given), the growth is 92.1% (inactive).

As to `O=S(=O)(Nc1cc(Cl)ccc1Cl)c1ccc(-c2cnc(C3CC3)o2)cc1`, the growth is 52.8% (inactive).

`COc1cccc(/C=C2\COc3ccc(O)c(O)c3C2=O)c1`: the growth is 47% (inactive).

With `COc1cc(-c2cncn2-c2ccc(-c3nc4ccc(F)cc4s3)cc2)ccc1F`, the growth was 71% (inactive).

For the molecule `CC(C)Cn1cnc2c(=O)[nH]c(N)nc21`, the growth is 99.3% (inactive).

On to `O=[N+]([O-])c1ccc(O)cc1Br`, for which the growth is 95.1% (inactive).

Turning to `N#C/C(=C\c1c(-c2ccccc2)[nH]c2ccccc12)C(N)=O`, the growth is 85.4% (inactive).

In the case of `COc1ccc(C(=O)c2cc3c(N)c(C(=O)Nc4ccc(C)cc4)sc3nc2C)cc1`, the growth was 43.3% (inactive).
